The test system of experiment [1] is PRMT1 (protein arginine N-methyltransferase 1). As to the kind of experiment: small molecules binding arginine methyltransferase PRMT1 – biochemical, small-molecule microarray, 635 nm fluorescence, primary screen (AID 1088).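 Further: binding of Prmt1 protein to compounds spotted on small-molecule microarray slides.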 Conditions: higher = more signal.
A short description of experiment [2]: growth effects on S. cerevisiae YJM789 – YJM789 clinical isolate, OD600, 24 h, basal, primary screen (AID 1089).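 Further: growth of clinical yeast isolate S. cerevisiae YJM 789 seeded 1000 cells per well; test concentration not given here.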 Conditions: higher = more signal, called active from +8 up or from −8 down.
Experiment [3] can be described thus: S. pombe growth modifiers, basal conditions – strain 972, OD600, 24 h, no modulator, primary screen (AID 1090).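 Further: basal condition with compound alone and no growth modifier present; test concentration not given here.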 The conditions noted are these: S. pombe 972 growth, higher = more signal, called active from +8 up or from −8 down.
Experiment [4] in a line: budding yeast growth modifiers under rapamycin – strain BY4716, OD600, 96 h, primary screen (AID 1091). Further: test concentration not given here. The conditions noted are these: S. cerevisiae BY4716 + rapamycin, higher = more signal, called active from +8 up or from −8 down.
Experiment [5] deals with Torsin-1A-interacting protein 2 (Homo sapiens) (UniProt Q8NFQ8). Nature of the experiment: small molecules binding lysate-expressed LULL1 – cell lysate, human LULL1 lysate, 635/667 nm fluorescence, primary screen (AID 1092).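 Further: probe is lysate of COS7 cells overexpressing human LULL1; score merges per-feature 667 nm fluorescence with signal-to-noise.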 Conditions: small-molecule microarray, hLULL1 lysate binding, 635 nm fluorescence; higher = more signal.
Chain of Torsin-1A-interacting protein 2 (Homo sapiens) (Q8NFQ8 whole entry, looked up): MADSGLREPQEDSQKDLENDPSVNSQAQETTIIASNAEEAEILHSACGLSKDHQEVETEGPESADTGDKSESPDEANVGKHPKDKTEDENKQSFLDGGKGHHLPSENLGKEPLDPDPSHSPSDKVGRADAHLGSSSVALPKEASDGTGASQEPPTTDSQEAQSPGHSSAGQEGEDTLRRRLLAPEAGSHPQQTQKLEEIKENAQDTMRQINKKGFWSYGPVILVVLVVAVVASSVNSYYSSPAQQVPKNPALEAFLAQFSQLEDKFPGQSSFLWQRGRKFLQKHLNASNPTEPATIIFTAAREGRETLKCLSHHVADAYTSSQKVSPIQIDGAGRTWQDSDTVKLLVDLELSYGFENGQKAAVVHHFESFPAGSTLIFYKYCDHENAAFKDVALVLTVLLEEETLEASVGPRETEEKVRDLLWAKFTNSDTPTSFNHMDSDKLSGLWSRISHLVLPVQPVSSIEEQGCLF
Experiment [6] in a line: optical density change of DRC41 E. coli – strain DRC41, OD650, 24 h, E. coli filamentation project, primary screen (AID 1093).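 Further: MC1000 strain lacking acrAB efflux and sulA so SOS filamentation is blocked; test concentration not given here.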 The conditions noted are these: E. coli DRC41 growth, higher = more signal, called active from +8 up or from −8 down.
Experiment [7] is described as follows: probe aLefty2 binding to arrayed compounds – biochemical, biotinylated probe, 635/667 nm fluorescence, primary screen (AID 1094).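 Further: score merges spot fluorescence near 667 nm with spot signal-to-noise ratio.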 Conditions: small-molecule microarray, higher = more signal.
In experiment [8] the test system is Noggin (protein binding on small-molecule microarray). As to the kind of experiment: small molecules binding Noggin protein – biochemical, 635/667 nm fluorescence, primary screen (AID 1095).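 Further: score merges 667 nm feature fluorescence with signal to noise over triplicate slides.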 The conditions noted are these: 635 nm fluorescence, higher = more signal.
Experiment [9] has as its target Neurogenic locus notch homolog protein 3 (Homo sapiens) (UniProt Q9UM47). Nature of the experiment: small molecules binding NOTCH3 protein – biochemical, 635/667 nm fluorescence, primary screen (AID 1096). Conditions: small-molecule microarray, 635 nm fluorescence, higher = more signal.
A short description of experiment [10]: probe aEGFR binding to arrayed compounds – biochemical, biotinylated probe, 635/667 nm fluorescence, primary screen (AID 1097).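 Further: probe is a biotinylated anti-EGFR antibody binding compounds printed on slides; score combines fluorescence near 667 nm and signal to noise of each spot.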 Conditions: small-molecule microarray, higher = more signal.

Here are results for 13 molecules from PubChem BioAssay.

Active and inactive are the calls of the source.

Chain of Neurogenic locus notch homolog protein 3 (Homo sapiens) (Q9UM47 whole entry, looked up): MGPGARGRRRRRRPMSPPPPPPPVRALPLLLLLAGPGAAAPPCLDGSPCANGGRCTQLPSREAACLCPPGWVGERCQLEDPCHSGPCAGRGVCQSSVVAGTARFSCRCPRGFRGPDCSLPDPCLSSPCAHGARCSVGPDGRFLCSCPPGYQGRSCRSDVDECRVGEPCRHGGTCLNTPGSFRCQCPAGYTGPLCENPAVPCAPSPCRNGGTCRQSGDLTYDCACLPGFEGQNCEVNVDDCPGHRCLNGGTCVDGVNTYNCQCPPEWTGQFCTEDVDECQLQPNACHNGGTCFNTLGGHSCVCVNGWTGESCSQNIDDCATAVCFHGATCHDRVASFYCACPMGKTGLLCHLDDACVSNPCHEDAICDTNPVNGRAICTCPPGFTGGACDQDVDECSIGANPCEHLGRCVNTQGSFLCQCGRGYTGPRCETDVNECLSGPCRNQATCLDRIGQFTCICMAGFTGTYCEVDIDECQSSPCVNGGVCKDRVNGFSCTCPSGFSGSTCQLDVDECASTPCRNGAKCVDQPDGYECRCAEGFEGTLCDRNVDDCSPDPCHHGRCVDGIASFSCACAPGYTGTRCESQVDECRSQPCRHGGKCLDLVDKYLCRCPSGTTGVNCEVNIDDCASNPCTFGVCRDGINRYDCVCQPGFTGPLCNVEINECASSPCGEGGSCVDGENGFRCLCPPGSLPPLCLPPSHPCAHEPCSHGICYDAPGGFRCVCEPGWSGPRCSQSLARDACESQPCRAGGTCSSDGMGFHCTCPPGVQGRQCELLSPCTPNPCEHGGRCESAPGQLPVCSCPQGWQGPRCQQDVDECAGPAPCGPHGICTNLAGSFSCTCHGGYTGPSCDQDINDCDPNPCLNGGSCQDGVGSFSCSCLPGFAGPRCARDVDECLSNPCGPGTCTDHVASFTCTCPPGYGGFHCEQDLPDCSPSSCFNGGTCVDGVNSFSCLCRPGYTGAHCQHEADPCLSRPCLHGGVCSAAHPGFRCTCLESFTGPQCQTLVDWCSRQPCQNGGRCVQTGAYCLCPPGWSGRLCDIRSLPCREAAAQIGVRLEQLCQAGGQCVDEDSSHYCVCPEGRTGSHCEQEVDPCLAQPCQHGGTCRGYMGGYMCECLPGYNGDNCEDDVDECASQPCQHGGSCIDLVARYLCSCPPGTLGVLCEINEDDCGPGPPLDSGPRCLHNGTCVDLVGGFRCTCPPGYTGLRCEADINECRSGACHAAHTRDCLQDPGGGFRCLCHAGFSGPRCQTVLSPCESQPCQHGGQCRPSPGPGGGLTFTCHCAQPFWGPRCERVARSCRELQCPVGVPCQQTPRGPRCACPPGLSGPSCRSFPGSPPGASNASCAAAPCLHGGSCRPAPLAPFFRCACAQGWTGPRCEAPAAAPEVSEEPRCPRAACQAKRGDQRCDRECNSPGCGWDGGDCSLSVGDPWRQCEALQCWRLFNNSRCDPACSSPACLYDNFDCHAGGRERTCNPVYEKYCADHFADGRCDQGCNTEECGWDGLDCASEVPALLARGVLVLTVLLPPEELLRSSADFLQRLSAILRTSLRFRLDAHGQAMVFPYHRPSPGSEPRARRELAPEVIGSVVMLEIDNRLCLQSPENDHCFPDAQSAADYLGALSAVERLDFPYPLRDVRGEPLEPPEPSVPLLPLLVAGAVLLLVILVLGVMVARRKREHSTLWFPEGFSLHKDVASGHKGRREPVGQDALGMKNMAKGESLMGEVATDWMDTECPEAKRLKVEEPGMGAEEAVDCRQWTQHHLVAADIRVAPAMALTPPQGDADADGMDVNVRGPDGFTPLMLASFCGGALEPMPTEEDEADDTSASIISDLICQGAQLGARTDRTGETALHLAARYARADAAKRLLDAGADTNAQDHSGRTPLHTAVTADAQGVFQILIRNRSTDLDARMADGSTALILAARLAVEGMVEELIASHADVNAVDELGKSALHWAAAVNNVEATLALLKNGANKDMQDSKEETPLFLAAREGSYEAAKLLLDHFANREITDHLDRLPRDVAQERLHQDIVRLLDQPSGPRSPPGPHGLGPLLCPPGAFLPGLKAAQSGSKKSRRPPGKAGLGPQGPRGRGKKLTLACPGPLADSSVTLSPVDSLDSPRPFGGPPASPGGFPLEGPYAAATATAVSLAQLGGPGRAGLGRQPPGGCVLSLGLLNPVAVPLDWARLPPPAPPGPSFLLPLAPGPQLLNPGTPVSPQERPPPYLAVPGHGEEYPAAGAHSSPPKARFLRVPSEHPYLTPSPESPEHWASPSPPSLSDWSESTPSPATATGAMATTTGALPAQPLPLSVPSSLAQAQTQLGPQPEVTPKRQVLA

Regarding `C=C(COC)/C(=C/C[C@H](OC(=O)c1ccncc1)c1ccc(CO)o1)c1cc(C(=O)OC)ccc1OC`, the composite z-score in experiment [1] was 1.55; in experiment [5], 1.84; in [7], 0.0421; in [8] it was 0.834; in [9], 1.12; in [10] it was -0.112. Also, the z-score is -0.787 (inactive) in experiment [2], 0.132 (inactive) in experiment [3], -0.443 (inactive) in experiment [4] and 0.55 (inactive) in experiment [6].

Regarding `C#C[C@@H]1Oc2ccccc2S(=O)(=O)N2CCC[C@H]12`, the composite z-score in experiment [1] was -1.07; in experiment [5] it was -0.875; in experiment [7], 0.0886; in experiment [8], 0.18; in [9], -0.176; in experiment [10], 0.056. The z-score is -0.0284 (inactive) in experiment [2], 0.809 (inactive) in experiment [3], -2.55 (inactive) in experiment [4] and -1.1 (inactive) in experiment [6].

With `C[C@@H](c1ccccc1)N1C(=O)[C@H]2[C@H]3[C@H](O)[C@H](O)CC(=NOC[C@@H](O)COCc4ccco4)[C@@H]3CC[C@H]2C1=O`, the composite z-score in [1] was -0.291; in experiment [5], 0.304; in experiment [7], -0.217; in experiment [8], -1.01; in experiment [9] it was -1.1; in experiment [10] it was -0.221. The z-score was 0.539 (inactive) in experiment [2], 0.37 (inactive) in experiment [3], 1.3 (inactive) in experiment [4] and 0.181 (inactive) in [6].

As for `O=C1[C@H]2[C@H]3[C@H](O)[C@H](O)CC(=NOCc4ccccc4)[C@@H]3CC[C@H]2C(=O)N1Cc1ccccc1`, the composite z-score in experiment [1] was 0.0044; in [5], 0.577; in experiment [7] it was -0.21; in experiment [8], 0.656; in [9], 0.797; in experiment [10] it was -0.0828. In addition, the z-score was -0.132 (inactive) in experiment [2], -0.176 (inactive) in [3], -1.41 (inactive) in [4] and 0.263 (inactive) in experiment [6].

As for `CC(C)NC(=O)[C@@H]1c2ccccc2C(=O)N(CC23CC4CC(CC(C4)C2)C3)[C@H]1c1ccc(CO)cc1`, the composite z-score in [1] is 1.57; in experiment [5] it was 2.68; in [7], -0.143; in experiment [8], 0.701; in [9] it was 1.04; in experiment [10], 0.0633. The z-score in [2] is -1.44 (inactive); in experiment [3], -1.81 (inactive); in experiment [4] it was -0.241 (inactive); in experiment [6], 1.43 (inactive).

Regarding `COC(=O)[C@@]1(Cc2ccc(F)cc2)[C@@H]2C(=CC(=O)[C@H]2CC(=O)C(=O)N(C)C)CN1C(=O)c1ccccc1`, the composite z-score came to 1.14 in experiment [1]; 3.5 in [5]; 0.393 in [7]; 0.171 in [8]; 1.02 in [9]; 0.396 in experiment [10]. The z-score was 1 (inactive) in [2], 1.84 (inactive) in experiment [3], 8.71 (active) in [4] and -0.399 (inactive) in experiment [6].

For `NCCCCCNC(=O)[C@@H]1C[C@@H]2C(=O)N3CCC[C@H]3C(=O)N2[C@@H]1c1cccc(OCCO)c1`, the composite z-score is 1.35 in experiment [1]; 1.41 in [5]; 0.948 in experiment [7]; 0.989 in experiment [8]; 0.613 in [9]; 0.364 in experiment [10]. Moreover, the z-score in experiment [2] was -0.486 (inactive); in [3], -0.703 (inactive); in experiment [4] it was -0.652 (inactive); in experiment [6] it was -0.104 (inactive).

For `[N-]=[N+]=NCc1ccccc1C[C@]1(C(=O)NCc2ccccc2)N=C(c2ccc(OCCCO)cc2)O[C@H]1c1ccccc1N=[N+]=[N-]`, the composite z-score in [1] was determined as 1.26; in experiment [5], 3.17; in [7], 0.284; in [8] it was 0.179; in experiment [9] it was 0.755; in experiment [10], 0.464. Moreover, the z-score is 0.228 (inactive) in experiment [2], 1 (inactive) in experiment [3], 6.01 (inactive) in [4] and 0.368 (inactive) in experiment [6].

Consider `O=C1[C@H]2[C@H]3[C@H](O)[C@H](O)CC(=NO[C@@H]4O[C@H](CO)[C@@H](O)[C@H](O)[C@H]4O)[C@@H]3CC[C@H]2C(=O)N1c1ccc(F)cc1F`, for which the composite z-score in [1] is -0.841; in experiment [5], 0.245; in experiment [7], -0.119; in experiment [8], 0.575; in experiment [9], 0.79; in experiment [10], -0.113. Further, the z-score in experiment [2] was -1.24 (inactive); in experiment [3] it was -0.114 (inactive); in experiment [4], -1.29 (inactive); in experiment [6] it was 0.645 (inactive).

Turning to `CC(C)CON=C1[C@H]2CCn3c(=O)n(-c4ccccc4)c(=O)n3[C@H]2[C@H](O)[C@@H]2O[C@H]12`, the composite z-score in experiment [1] is -0.317; in experiment [5], -0.381; in experiment [7], -0.149; in experiment [8], 0.302; in experiment [9], 0.837; in experiment [10], -0.228. The z-score is -0.476 (inactive) in [2], 0.0606 (inactive) in experiment [3], -0.369 (inactive) in experiment [4] and 0.343 (inactive) in [6].

Consider `CO[C@@H]1COC(=O)[C@@H]2CCCN2C(=O)[C@@H](C)COC(=O)[C@H](COCc2ccccc2)NC(=O)CC=C[C@H]1C`, for which the composite z-score in experiment [1] was 0.705; in experiment [5] it was 0.445; in experiment [7], -0.236; in [8], 0.529; in experiment [9], 0.554; in experiment [10], -0.198. The z-score in experiment [2] is 0.953 (inactive); in experiment [3] it was 0.263 (inactive); in [4] it was 0.458 (inactive); in [6], -1.99 (inactive).

Regarding `CCCNC(=O)OC[C@H]1O[C@H](CCON=C[C@@H](OC)[C@H](C)C=CCC(=O)OC)C=C[C@@H]1Oc1ccc(OC)cc1`, the composite z-score was 1.17 in [1]; 0.524 in experiment [5]; -0.0519 in experiment [7]; 0.194 in experiment [8]; -0.31 in experiment [9]; -0.136 in [10]. Besides, the z-score in experiment [2] was -1.01 (inactive); in experiment [3], 0.141 (inactive); in experiment [4] it was -0.0988 (inactive); in [6], 0.294 (inactive).

Turning to `CC(CCN1CCCCc2nc(C)c(C)cc21)=NOC(C)CN1CCCc2nc(C)c(C)cc21` (stereo not given), the composite z-score in [1] was found to be 1.52; in [5], 2.91; in [7], 0.447; in [8] it was 1.07; in experiment [9], 1.04; in [10], 0.509. For the same molecule, the z-score is -1.19 (inactive) in [2], -1.06 (inactive) in [3], -0.321 (inactive) in [4] and 0.162 (inactive) in [6].
